Data published in PubChem BioAssay (EPA / NIEHS).
Results filed as inconclusive are left out. Activity calls are given as the source filed them. How the source made its calls: active means hit-call score of the fitted dose curve at least 0.9, where 1 is the maximum; inconclusive means response in the unintended direction; inactive means score below 0.9.

Each compound was assayed against Estrogen receptor (Homo sapiens) (UniProt P03372) (assay: ATG_ERa_TRANS: Attagene TRANS-FACTORIAL HepG2 Assay for human Estrogen Receptor alpha (ERa) (AID 2282970)). Settings: HepG2 Attagene TRANS ERa GAL4 reporter, mRNA.
Sequence of Estrogen receptor (Homo sapiens) (P03372 whole entry, looked up, the tested form may be a part): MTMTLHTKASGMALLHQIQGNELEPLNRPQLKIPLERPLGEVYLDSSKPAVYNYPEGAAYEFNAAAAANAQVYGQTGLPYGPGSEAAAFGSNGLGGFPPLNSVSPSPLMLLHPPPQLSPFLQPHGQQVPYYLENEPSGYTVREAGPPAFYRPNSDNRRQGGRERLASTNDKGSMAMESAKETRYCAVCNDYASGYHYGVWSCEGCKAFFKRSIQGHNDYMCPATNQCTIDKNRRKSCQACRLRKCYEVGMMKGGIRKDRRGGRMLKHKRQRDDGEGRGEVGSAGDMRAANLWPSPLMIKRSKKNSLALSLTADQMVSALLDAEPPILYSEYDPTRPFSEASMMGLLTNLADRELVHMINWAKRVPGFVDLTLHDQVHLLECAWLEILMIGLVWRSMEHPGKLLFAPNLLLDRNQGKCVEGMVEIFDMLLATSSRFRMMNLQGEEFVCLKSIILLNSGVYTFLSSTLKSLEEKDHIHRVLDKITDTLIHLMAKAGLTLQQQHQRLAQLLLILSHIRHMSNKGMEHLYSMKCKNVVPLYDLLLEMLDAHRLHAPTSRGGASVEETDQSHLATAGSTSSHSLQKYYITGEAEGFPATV
Experimental: ATG_TRANS is a cell-based, multiplexed-readout assay that uses HepG2, a human liver cell line, with measurements taken at 24 hours after chemical dosing in a 24-well plate.ATG_ERa_TRANS is one of 30 assay component(s) measured or calculated from the ATG_TRANS assay. It is designed to make measurements of mRNA induction, a form of inducible reporter, as detected with fluorescence intensity signals by Reverse transcription polymerase chain reaction (RT-PCR) and Capillary electrophoresis technology.Data from the assay component ATG_ERa_TRANS was analyzed into 1 assay endpoint. This assay endpoint, ATG_ERa_TRANS, was analyzed in the positive analysis fitting direction relative to DMSO as the negative control and baseline of activity. Using a type of inducible reporter, measures of mRNA for gain-of-signal activity can be used to understand the reporter gene at the transcription factor-level as they relate to the gene ESR1. Furthermore, this assay endpoint can be referred to as a primary readout, because this assay has produced multiple assay endpoints where this one serves a reporter gene function. To generalize the intended target to other relatable targets, this assay endpoint is annotated to the nuclear receptor intended target family, where the subfamily is steroidal.
Human liver HepG2 cells are transiently transfected with multiple reporter transcription units (MRTUs) in 6-well plates using FuGene 6 reagent (Roche; 3 ml FuGene/1 mg DNA). The MRTU constructs are regulated by a cis-regulating element (promoter). […] A major difference between the CIS and TRANS system is that in CIS activities of endogenous TFs are measured, whereas the TRANS assay evaluates changes in activities of exogenous, chimeric NR-Gal4 proteins. […] At the end of 24 hour incubation, total RNA was isolated using TriZol reagent (Invitrogen). The isolated RNA is then reverse-transcribed using oligo(dT) primer and Mo-MLV reverse transcriptase (Invitrogen) with DNAse I (Ambion) treatment for 30 min. The one-tenth of the produced cDNA was amplified by PCR using Taq DNA polymerase (Invitrogen) and two reporter sequence-specific primers. The PCR products were fluorescently labeled by primer extension with 6-arboxyfluorescein (6-FAM) 5'-labeled reporter sequence-specific primer (2 min at 95 C, 20 s at 68 C and 10 min at 72 C) and these products were digested with 5U of HpaI (New England Biolabs) for 2h at 37 C. […] The raw capillary electrophoresis data was processed using Attagraph software (Attagene).

Compound	outcome	AC50
Cc1ccc(N)cc1O	inactive	–
CCOC(=O)COc1ccc2c(c1)CC(NCC(O)c1cccc(Cl)c1)CC2 (configuration not stated)	–	47.1 µM (active)
Cn1cnc([N+](=O)[O-])c1Sc1ncnc2nc[nH]c12	–	46.1 µM (active)
COc1cccc(-c2ccc(/C=C\CN3CCCCCC3)cc2Cl)c1	inactive	–
CCC(C)(C)C(=O)O[C@H]1C[C@@H](C)C=C2C=C[C@H](C)[C@H](CC[C@@H]3C[C@@H](O)CC(=O)O3)[C@H]21	inactive	–
Cn1c(=O)cc(Oc2ccc(F)cc2F)c2cnc(NCC(C)(C)O)nc21	inactive	–
O=c1n(CC2CO2)c(=O)n(CC2CO2)c(=O)n1CC1CO1 (configuration not stated)	inactive	–
CC/C(=C\C(=N/O)C(N)=O)C(C)[N+](=O)[O-] (configuration not stated)	inactive	–
CCn1nc(Cc2ccccc2)cc1C1CCN(C[C@H]2C[C@H](N(C)[C@@H](C(=O)O)C(C)C)C[C@@H]2c2cccc(F)c2)CC1	inactive	–
C=CC(=C)CCC=C(C)C	inactive	–
CC(C)CCO	inactive	–
Cc1ccc(S(=O)(=O)O)cc1C	inactive	–
O=C(O)c1cccc(Oc2ccccc2)c1	inactive	–
C=CCCCCCCCCC(=O)O	inactive	–
O=C(NS(=O)(=O)/C=C/c1ccccc1)c1ccc(F)cc1Cl	inactive	–
Nc1ccc(Nc2ccccc2)cc1	–	24.5 µM (active)
CC(C)=CCCC(C)CCO (configuration not stated)	–	34 µM (active)
COc1ccc2sc(C(=O)Nc3nnn[nH]3)c(OC(C)C)c2c1	–	59.3 µM (active)
COC(=O)c1c(Cl)c(Cl)c(C(=O)OC)c(Cl)c1Cl	inactive	–
COC(=O)c1ccccc1O	–	25.1 µM (active)
O=P(OC(CCl)CCl)(OC(CCl)CCl)OC(CCl)CCl	inactive	–
CC[C@H]1CC[C@H](NCc2cc3c(cc2OC)[C@H]2C[C@H]2C(=O)N3C)[C@H](c2ccccc2)N1	inactive	–
CC[C@H](C)C(=O)O[C@H]1C[C@@H](C)C=C2C=C[C@H](C)[C@H](CC[C@@H]3C[C@@H](O)CC(=O)O3)[C@H]21	inactive	–
CC(C)=CCCC(C)=CC=O	inactive	–
COc1ccc(-n2nc(C(F)F)cc2-c2ccc(S(C)=O)cc2)cc1 (configuration not stated)	inactive	–
CCCCCCCCO	inactive	–
O=c1[nH]c2ccc(S(=O)CCN3CCC(Cc4ccc(F)cc4)CC3)cc2o1 (configuration not stated)	inactive	–
